{"source": "PubChem BioAssay (NCATS)", "note": "Records with an inconclusive call do not appear. The source made the active and inactive calls. Calls come from the whole dose curve. Potency is the fitted concentration of half-maximal effect."}
{"assay": "Cytotoxicity counterscreen for inhibitors of SARS-CoV-2 cell entry (AID 1645845); note: nearly all actives have a fitted effect of over 50% in size; for activity change, negative = cytotoxicity: % is set by controls: 0 for no effect and ±100 for the full control effect", "conditions": "cell viability (SARS-CoV-2 entry assay cells); series mostly up to 57.1 µM; activity change, negative = cytotoxicity: at the top concentration", "summary_of_the_method": "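ATP-content luminescence (ATPLite 1step, 15 min RT) read after 48 h compound exposure of Expi293F cells stably expressing human ACE2; normalized to cells-only wells and media-only wells.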"}
{"smiles": "O=C1CCCC2=C1C(c1[nH]ncc1Cl)N=C(Nc1nc3ccccc3o1)N2", "note": "(stereo unspecified)", "outcome": "inactive"}
{"smiles": "COc1cc2c(cc1OC)CN(CCc1ccc(NC(=O)c3cccc4c(=O)c5cccc(OC)c5[nH]c34)cc1)CC2", "activity change, negative = cytotoxicity": "-7.98% (inactive)"}
{"smiles": "Clc1ccc(C(c2ccc(Cl)cc2)n2cc[n+](CC(OCc3ccc(Cl)cc3Cl)c3ccc(Cl)cc3Cl)c2)cc1", "note": "(stereo unspecified)", "Potency": "31.6 µM (active)"}
{"smiles": "O=C(Nc1cccnc1)N1CCC(Cc2cccc(Oc3ccc(C(F)(F)F)cn3)c2)CC1", "Potency": "20 µM (active)"}
{"smiles": "CCOC(=O)c1c(C)n(C)c2ccc(O)cc12", "outcome": "inactive"}
{"smiles": "N[C@H]1C(O)O[C@H](CO)[C@@H](O)[C@@H]1O", "note": "(stereo partly specified)", "outcome": "inactive"}
{"smiles": "CN(C)C1CCN(C(=O)c2ccc(NC(=O)Nc3nc(N4CCOCC4)nc(N4CCOCC4)n3)cc2)CC1", "Potency": "6.31 µM (active)"}
{"smiles": "CS(=O)(=O)c1ccc(C(=O)Nc2ccc(Cl)c(-c3ccccn3)c2)c(Cl)c1", "Potency": "inactive"}
{"smiles": "CC(C[N+](C)(C)C)OC(N)=O", "note": "(stereo unspecified)", "Potency": "inactive"}
{"smiles": "CC1(C)CCC(c2ccc(Cl)cc2)=C(CN2CCN(c3ccc(C(=O)NS(=O)(=O)c4ccc(N[C@H](CCN5CCOCC5)CSc5ccccc5)c(S(=O)(=O)C(F)(F)F)c4)cc3)CC2)C1", "activity change, negative = cytotoxicity": "-19.7% (inactive)"}
{"smiles": "Clc1ccccc1CN1CCc2sccc2C1", "Potency": "inactive"}
{"smiles": "C=CC(=O)Nc1cc2c(Nc3ccc(F)c(Cl)c3)ncnc2cc1C#CC(C)(C)N1CCN(C)CC1", "Potency": "25.1 µM (active)"}
{"smiles": "Nc1nc(-c2nn(Cc3ccccc3F)c3ncccc23)nc(N)c1N1CCOCC1", "outcome": "inactive [at 27.1 µM]"}
{"smiles": "Cn1c(=O)c(F)c(Nc2ccc(I)cc2F)c2c(=O)n(C[C@@H](O)CO)cnc21", "outcome": "inactive"}
{"smiles": "OCCC#Cc1nc(-c2ccc(F)cc2)c(-c2ccncc2)n1CCCc1ccccc1", "activity change, negative = cytotoxicity": "-8.61% (inactive)"}
{"smiles": "COc1ccc(CCN2CCN(CCCc3ccccc3)CC2)cc1OC", "outcome": "inactive"}
{"smiles": "COc1ccc2c3n(c(=NC(=O)c4cccnc4)nc2c1OC)CCN3", "activity change, negative = cytotoxicity": "3.4% [at 5.25 µM] (inactive)"}
{"smiles": "NC(=O)C1CCCc2c1[nH]c1ccc(Cl)cc21", "note": "(stereo unspecified)", "outcome": "inactive"}
{"smiles": "C[C@@H]1CN(CC(=O)Nc2ccc3c(c2)Cc2cccc(-c4cc(=O)cc(N5CCOCC5)o4)c2S3)C[C@H](C)O1", "Potency": "14.1 µM (active)"}
{"smiles": "Cc1ccccc1N=Nc1ccc(N=Nc2c(O)ccc3ccccc23)c(C)c1", "outcome": "inactive"}
{"smiles": "CNC(=O)c1ccc(N2C(=S)N(c3ccc(C#N)c(C(F)(F)F)c3)C(=O)C2(C)C)cc1F", "activity change, negative = cytotoxicity": "-23.2% (inactive)"}
{"smiles": "NCCCC(N)(C(=O)O)C(F)F", "note": "(stereo unspecified)", "Potency": "inactive"}
{"smiles": "CCCCCCCCCCC(CO)CCCCCCCC", "note": "(stereo unspecified)", "activity change, negative = cytotoxicity": "-9.49% (inactive)"}
{"smiles": "COc1cc(Oc2ccnc3cc(OC)c(OC)cc23)ccc1NC(=O)NC(C)c1nccs1", "note": "(stereo unspecified)", "activity change, negative = cytotoxicity": "-22.1% (inactive)"}
{"smiles": "CCN(CC)C(=O)c1ccc(C2=CC3(CCNCC3)Oc3cccc(O)c32)cc1", "activity change, negative = cytotoxicity": "3.35% (inactive)"}
{"smiles": "CC(=O)Oc1cccc(C)c1", "activity change, negative = cytotoxicity": "3.22% (inactive)"}
{"smiles": "COc1cccc2c1CCCC2CCCN1CCN(C2CCCCC2)CC1", "note": "(stereo unspecified)", "activity change, negative = cytotoxicity": "-26.5% (inactive)"}
{"smiles": "COc1cccc(OC)c1-c1cc(C(=O)NC2(C(=O)O)C3CC4CC(C3)CC2C4)nn1-c1ccnc2cc(Cl)ccc12", "note": "(stereo unspecified)", "activity change, negative = cytotoxicity": "-6.53% (inactive)"}
{"smiles": "O=C1C(Cl)=C(NCCN2CCOCC2)C(=O)c2ncccc21", "Potency": "28.2 µM (active)"}
{"smiles": "O=C(NCCS(=O)(=O)c1ccc(C(F)(F)F)cn1)c1ccc(Cl)cc1", "activity change, negative = cytotoxicity": "-4% (inactive)"}
{"smiles": "CCN(CC)CCn1c(=O)c(Cc2ccc(OC)cc2)nc2ccccc21", "outcome": "inactive"}
{"smiles": "CCN(CC)CCCCNc1nc2cc(Cl)c(Cl)cc2nc1-c1ccc(-c2cccs2)s1", "activity change, negative = cytotoxicity": "1.65% (inactive)"}
{"smiles": "CC1=C(/C=C/C(C)=C/C=C/C(C)=C/C(=O)O)C(C)(C)CCC1", "activity change, negative = cytotoxicity": "3.88% (inactive)"}
{"smiles": "CC(C)C(=O)Nc1ncc(-c2cc(C(F)F)nn2-c2c(Cl)cccc2Cl)s1", "activity change, negative = cytotoxicity": "-23.7% (inactive)"}
{"smiles": "Cc1ccc(NC(=O)c2cccc(C(C)(C)C#N)c2)cc1Nc1ccc2ncn(C)c(=O)c2c1", "activity change, negative = cytotoxicity": "-5.52% (inactive)"}
{"smiles": "CCCS(=O)(=O)Nc1ccc(F)c(C(=O)c2c[nH]c3ncc(Cl)cc23)c1F", "outcome": "inactive"}
{"smiles": "Cc1cc2c(F)c(Oc3ncnn4cc(OC[C@@H](C)O)c(C)c34)ccc2[nH]1", "activity change, negative = cytotoxicity": "-0.137% (inactive)"}
{"smiles": "S=c1[nH]c2ccccc2s1", "outcome": "inactive"}
{"assay": "Primary qHTS to identify inhibitors of SARS-CoV-2 cell entry (AID 1645846); note: nearly all actives have a fitted effect of over 45% in size", "conditions": "SARS-CoV-2 pseudovirus cell entry assay, luminescence; activity change, negative = inhibition: at 57.1 µM (top of the series) unless noted; series mostly up to 57.1 µM", "summary_of_the_method": "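HEK293-ACE2 (Expi293F, stable hACE2), 1500 cells/well, o/n 37C; cpd 23 nL pin, 1 h; MLV-PP w/ SARS-CoV-2-S (Wuhan-Hu-1, Δ19 C-term); 48 h 37C; Bright-Glo luminescence; normalized vs S-PP and bald PP.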", "units": {"activity change, negative = inhibition": "%"}}
{"smiles": "CCOC(=O)c1c(C)n(C)c2ccc(O)cc12", "activity change, negative = inhibition": -9.91}
{"smiles": "N[C@H]1C(O)O[C@H](CO)[C@@H](O)[C@@H]1O", "note": "(stereo partly specified)", "activity change, negative = inhibition": -23.2}
{"smiles": "Clc1ccccc1CN1CCc2sccc2C1", "outcome": "inactive"}
{"smiles": "NC(=O)C1CCCc2c1[nH]c1ccc(Cl)cc21", "note": "(stereo unspecified)", "outcome": "inactive"}
{"smiles": "CCN(CC)C(=O)c1ccc(C2=CC3(CCNCC3)Oc3cccc(O)c32)cc1", "activity change, negative = inhibition": -22.9}
{"smiles": "COc1cccc(OC)c1-c1cc(C(=O)NC2(C(=O)O)C3CC4CC(C3)CC2C4)nn1-c1ccnc2cc(Cl)ccc12", "note": "(stereo unspecified)", "outcome": "inactive"}
{"smiles": "O=C1C(Cl)=C(NCCN2CCOCC2)C(=O)c2ncccc21", "Potency": "11.2 µM (active)"}
{"smiles": "CCN(CC)CCn1c(=O)c(Cc2ccc(OC)cc2)nc2ccccc21", "activity change, negative = inhibition": -28.6}
